Values joined by “and” are separate entries in the source; they are usually repeats but may differ in a detail not shown here. Equal entries are not always repeated. Hit rate of the full screen: of about 340,000 compounds, about 1,000 (0.29%) were called active. No stated cut-off is given here; in the data, inconclusive means inhibition above about 27% without an active follow-up result; inactive means below that. Not all results are given here. Entries with a potency or affinity are not part of this list.
Assay: NS1A inhibition, H1N1 influenza, cell based functional assay (AID 504329)
Details: percent inhibition, at 12.5 µM, active compounds read high

Row | Structure (SMILES) | inhibition
1 | O=C(C1CC(=O)N(c2ccc(F)cc2)C1)N1CCC(c2nc3ccccc3[nH]2)CC1 (configuration not stated) | -1.46% (inactive)
2 | COc1ccc(-c2cc(C(=O)Nc3ccc(F)cc3F)no2)cc1 | -13.1% (inactive)
3 | CC(C)n1nnnc1SCC(=O)NNC(=O)C1CCCCC1 | -0.25% (inactive)
4 | COC(=O)[C@@H]1C[C@@]2(O)[C@@H](O)[C@@H](O)[C@@H](O)C[C@H]2N1CC1CCCCC1 | -4.19% (inactive)
5 | CCCCn1c(N)c(N(C(=O)CSc2nnnn2-c2ccccc2C)C2CCCC2)c(=O)[nH]c1=O | -10.4% (inactive)
6 | CC1CC(C)CN(C(=O)COc2ccc([N+](=O)[O-])cc2Cl)C1 (configuration not stated) | 0.5% (inactive)
7 | CSCCC(NC(=O)c1ccccc1)C(=O)OCC(=O)Nc1ccc(C)c(Cl)c1 (configuration not stated) | 0.6% (inactive)
8 | COc1ccc(OCc2nnc(SCC(N)=O)n2-c2ccccc2OC)cc1 | -0.95% (inactive)
9 | O=[N+]([O-])c1cc2c(cc1CN1CCN(c3ccccc3)CC1)OCO2 | 1.15% (inactive)
10 | c1ccc(N2CCN(Cc3ccnc4ccccc34)CC2)cc1 | -0.44% (inactive)
11 | O=S(=O)(c1ccc(Cl)cc1)N1CCN(Cc2ccc(O)c3ncccc23)CC1 | 19.8% (inactive)
12 | Oc1ccc2ccccc2c1CN1CCN(c2ccccc2)CC1 | 0.87% (inactive)
13 | O=[N+]([O-])c1cc(Cl)c(O)c2ncccc12 | -6.45% (inactive)
14 | Oc1ccc(COCc2ccccc2)c2cccnc12 | 22.4% (inactive)
15 | COc1ccc(C2C(C(=O)Nc3cc(C)on3)c3ccccc3C(=O)N2C)cc1 (configuration not stated) | 7.42% (inactive)
16 | CCCCNS(=O)(=O)c1cc(-c2nn(C)c(=O)c3ccccc23)ccc1C | -6.29% (inactive)
17 | CC(=O)N1N=C(c2ccc(Br)cc2)OC12CCCC2 | -0.33% (inactive)
18 | C=CCSc1nc(N)c(C(=O)Nc2ccccc2OC)cc1C(=O)Nc1ccccc1 | 6.7% (inactive)
19 | COc1ccccc1NC(=O)c1c(N=Cc2c(O)ccc3ccccc23)cnn1C | 15.2% (inactive)
20 | Cc1cc(OCC(=O)OCC(=O)N2CCc3ccccc3C2)ccc1Cl | -4.55% (inactive)
21 | Cc1ccc(NN=C2C(=O)OC(C)(C)OC2=O)c(C)c1 | -14.3% (inactive)
22 | Cc1ccc(C2Nc3ccccc3NC3=C2C(=O)CC(C)(C)C3)c(O)c1 (configuration not stated) | -4.27% (inactive)
23 | O=C(c1ccccc1F)N1CCN(C(=O)C(c2ccccc2)c2ccccc2)CC1 | 6.85% (inactive)
24 | O=c1ccc(Cl)nn1-c1ccccc1 | -0.77% (inactive)
25 | CSCCC(NC(=O)COc1ccccc1)C(=O)N1CCCCC1 (configuration not stated) | 0.87% (inactive)

Row | Structure (SMILES) | inhibition
26 | CC(=O)c1ccc(S(=O)(=O)NCCCC(=O)N(C)Cc2ccc3c(c2)OCO3)cc1 | -23.5% (inactive)
27 | Cc1cc(NC(=O)CC#N)n(-c2nc3ccccc3[nH]2)n1 | -16.5% (inactive)
28 | CCOC(=O)C(=O)Nc1cc(C)nn1-c1nc2ccccc2[nH]1 | 11.3% (inactive)
29 | CCCOc1ccc(C(C)=O)cc1CSc1nc(O)cc(=O)[nH]1 | 4.86% (inactive)
30 | COc1ccc(C(=O)NCC(=O)N2CCN(C(=O)c3ccco3)CC2)cc1 | -3.4% (inactive)
31 | O=C(COc1c(Br)cc(Br)cc1Br)N/N=C/c1ccco1 | -0.44% (inactive)
32 | CN(C)CCCNc1c2ccccc2nc2ccccc12 | -0.82% (inactive)
33 | CN(C)CCCNC(=O)c1ccccn1 | -2.43% (inactive)
34 | CN(C)CCCNC(=O)c1ccc(-c2ccccc2)cc1 | -6.67% (inactive)
35 | COc1cc(NCc2ccccc2O)c2ncccc2c1 | -8.87% (inactive)
36 | CC(C)C(=O)N1CCC(n2nccc2NC(=O)CCOc2ccccc2)CC1 | 0.18% (inactive)
37 | COc1ccc(/C=N/NC(=O)CN2CCS(=O)(=O)CC2)cc1 | -0.94% (inactive)
38 | CCOC(=O)c1[nH]c2c(c1-c1ccccc1)C(=O)CC(c1ccc(OC)c(OC)c1)C2 (configuration not stated) | 8.75% (inactive)
39 | O=C(NC(Cc1ccccc1)C(=O)O)/C(=C/c1ccccc1)NC(=O)c1ccc(Br)o1 (configuration not stated) | 3.22% (inactive)
40 | CCCCCn1c(=NC(=O)c2cccnc2)c(C#N)cc2c(=O)n3cccc(C)c3nc21 | -3.21% (inactive)
41 | O=C(COC(=O)c1cccc(S(=O)(=O)NCc2ccccc2)c1)c1ccccc1 | 3.76% (inactive)
42 | O=C(NCC(c1cccs1)N1CCOCC1)c1ccc(Cl)c(S(=O)(=O)N2CCOCC2)c1 (configuration not stated) | -3.43% (inactive)
43 | Nc1nonc1-n1nnc(C(=O)N/N=C/c2ccccc2Br)c1CN1CCCC1 | 1.45% (inactive)
44 | CC1CCN(Cc2c(C(=O)N/N=C/c3ccccc3O)nnn2-c2nonc2N)CC1 | -0.06% (inactive)
45 | O=C(CN1C(=O)c2cccc3cccc1c23)NCC1CCCO1 (configuration not stated) | 7.9% (inactive)
46 | Cc1[nH]c(=O)c(C#N)c(C)c1CSc1ncccn1 | -0.63% (inactive)
47 | S=C(Nc1ccccc1)c1ccccn1 | 3.81% (inactive)
48 | CN(C)c1ccc(NC(=S)c2ccc3ccccc3n2)cc1 | 5.3% (inactive)
49 | Cc1cc(C)c2oc(C(=O)N(Cc3ccccc3)C3CCS(=O)(=O)C3)cc(=O)c2c1 (configuration not stated) | -2.06% (inactive)
50 | CC1(C)S[C@@H]2[C@H](NC(=O)Cc3ccccc3)C(=O)N2[C@H]1C(=O)O | -10.5% (inactive) and 1.49% (inactive)

Row | Structure (SMILES) | inhibition
51 | CC1(C)SC2c3ccccc3C(=O)N2C1C(=O)O (configuration not stated) | -0.07% (inactive)
52 | CC(C)C[C@H]1COCCS(=O)(=O)N1Cc1cccc(C(F)(F)F)c1 | -20% (inactive)
53 | O=C(NC1CCCCC1)C1CCN(c2nnnn2-c2ccccc2)CC1 | -1.63% (inactive)
54 | Cc1ccc(SCC(=O)NCc2ccccc2)cc1 | -3.04% (inactive)
55 | Cc1ccccc1NC(=O)N(C(C)C)C(C)C | -12.5% (inactive)
56 | Nc1c(NC2CCCCC2)c2ccccc2oc1=O | 4.37% (inactive)
57 | O=C(Nc1ccccc1NC(=O)NC1CCCCC1)NC1CCCCC1 | 14% (inactive)
58 | Cc1nc(NC(=O)c2cc3c(C)nn(-c4ccccc4)c3s2)sc1C(=O)Nc1ccccc1 | 0.17% (inactive)
59 | COc1ccc(N2CC(C(=O)N/N=C/c3ccccc3)CC2=O)cc1 (configuration not stated) | -7.3% (inactive)
60 | CN(C)c1ccc(-c2n(C)c3ccccc3[n+]2C)cc1 | 28.5% (inactive)
61 | CN(C)c1ccc(/C=C2\SC(=O)N(CC(O)Cn3c4ccccc4c4ccccc43)C2=O)cc1 (configuration not stated) | -1.11% (inactive)
62 | COc1ccc2c(c1)c(=O)cc(-c1ccccc1)n2C | 0.17% (inactive)
63 | CCCCC1(C)OC(=O)C(=Cc2ccc(N(C)C)cc2)C(=O)O1 (configuration not stated) | 0.99% (inactive)
64 | COc1ccc(-c2cc(-c3ccccc3)[n+](C)c(-c3ccccc3)c2)cc1 | -1.4% (inactive)
65 | C[n+]1c(-c2ccccc2)cc2c(=Cc3ccccc3)c3ccccc3n21 | -16.8% (inactive)
66 | CN(c1ccc(Cl)cc1)c1cc(=O)n(C)c2ccccc12 | 3.91% (inactive)
67 | CN(C)c1ccc(/C=N/c2cc(-c3ccccc3)nn2-c2ccccc2)cc1 | -1.42% (inactive)
68 | CC(C)(C)CN1CCNC[C@H]1Cc1cccc2ccccc12 | 4.41% (inactive)
69 | CNCC(O)c1cc(OCc2ccccc2)c(OCc2ccccc2)cc1F (configuration not stated) | 2.8% (inactive)
70 | Cc1cc(Nc2cccc(F)c2)n2c(n1)nc1ccccc12 | -4.78% (inactive)
71 | CC(Sc1nnc(C2CC2)n1C1CC1)C(=O)c1ccc(F)cc1 (configuration not stated) | -11.2% (inactive)
72 | Clc1cccc(Cl)c1CSc1nnc([C@@H]2CCCN2)o1 | -1.85% (inactive)
73 | CC(=O)N1CCN(C(=O)COC(=O)CNC(=O)c2ccccc2C)CC1 | -1.13% (inactive)
74 | Cc1ccc(CNCC(O)(c2ccccc2)c2ccc(Cl)cc2)cc1 (configuration not stated) | 6.37% (inactive)
75 | Cn1c(SCC(=O)N2CCCC2=O)nnc1-c1ccccc1F | 6.14% (inactive)

Row | Structure (SMILES) | inhibition
76 | COc1ccc(C(=O)c2ccc(N(C)C)cc2)c2ccccc12 | 11.2% (inactive)
77 | C[n+]1c(-c2ccccc2)cc(-c2ccc(O)cc2)cc1-c1ccccc1 | -0.313% (inactive)
78 | CCOC(=O)c1cc2c(C)n(-c3ccc(N(C)C)cc3)c(C)c2cc(C(=O)OCC)c1=O | -3.74% (inactive)
79 | CCOC(=O)c1cccc(NC(=O)c2ccc(N(C)C)cc2)c1 | 5.77% (inactive)
80 | CN(C)c1ccc(C=c2c3ccccc3n3c2c2ccccc2[n+]3C)cc1 | 21% (inactive)
81 | CN(C)c1ccc(/C=C2\CCCc3c2nc2ccccc2c3C(=O)O)cc1 | 2.2% (inactive)
82 | CN(C)c1ccc(/C=C/c2nc3ccccc3c(=O)n2-c2ccc(C(=O)O)cc2)cc1 | -25.3% (inactive)
83 | COc1cc(C=c2c3ccccc3n3c2cc(-c2ccccc2)[n+]3C)cc(OC)c1OC | 6.14% (inactive)
84 | COc1ccc(C)cc1NS(=O)(=O)c1ccc2c(c1)N(C)CCO2 | 3.31% (inactive)
85 | COC(=O)C1CN(C(=O)c2ccc(OC(F)F)cc2)c2ccccc2O1 (configuration not stated) | 8.47% (inactive)
86 | CN(CC(=O)Nc1ccccc1Cl)CC(=O)N1CCc2ccccc21 | -8.6% (inactive)
87 | CCOc1ccc(CC(=O)Nc2nccs2)cc1OCC | -1.94% (inactive)
88 | C=CCNc1nc(N)c([N+](=O)[O-])c(Nc2cccc(Cl)c2)n1 | 3.17% (inactive)
89 | CC(C)=CC(=O)Nc1nnc(-c2ccccc2C)s1 | -8.76% (inactive)
90 | O=C(CNCc1ccc(Cl)cc1)N1CCc2ccccc2C1 | -2.57% (inactive)
91 | O=C(CNCc1cccc(Cl)c1)N1CCc2ccccc2C1 | -4.83% (inactive)
92 | CN(C)c1ccc(/C=N/Nc2nc3ccccc3o2)cc1 | -0.4% (inactive)
93 | C/C(=N\Nc1nc2ccccc2s1)c1cccs1 | -10% (inactive)
94 | Cc1ccnc(Nc2nc3ccccc3o2)n1 | -3.68% (inactive)
95 | Oc1ccccc1/C=N/Nc1nc2ccccc2o1 | 12% (inactive)
96 | CC(=NNc1nc2ccccc2s1)c1ccncn1 | 6.3% (inactive)
97 | COc1cc(/C=N/Nc2nc3ccccc3o2)cc(OC)c1O | 1.3% (inactive)
